# From article PMC4242493, “Sequence specificity incompletely defines the genome-wide occupancy of Myc”
# Whole data set: some 33,000 sequences, median “normalized occupancy” near 0.075, cut for the highest 2% near 0.095. The sample holds the highest values, similar sequences and a random draw of the others, so the mix is not that of the screen.
# Biological target: MaxL homodimer (Homo sapiens, UniProt P61244 1-160)
# Test: universal protein-binding microarray (PBM); PBS-based mixture, 10 nM His-tagged protein dimer, 2% milk, 200 ng/uL BSA, 50 ng/uL salmon testes DNA, 0.02% TX-100; detection with Alexa 488 anti-His antibody;; high values mean tight binding
# Conditions: protein: recombinant; tags: C-terminal His-tag (pET21a); chain copies: 2; dsDNA, one strand shown
# How it was run: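 Each 8-mer received a fluorescence intensity from GenePix 4400A scans of Agilent 4 x 44 K 'all 10-mer' universal arrays. Those arrays had been incubated with His-tagged protein dimer at 10 nM, and the bound protein was marked with a fluorophore-conjugated anti-His antibody at 10 ng/μL. Binding occupancy is the intensity scaled to that of the highest-ranked sequence word.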
# MaxL homodimer, sequence (P61244 whole entry): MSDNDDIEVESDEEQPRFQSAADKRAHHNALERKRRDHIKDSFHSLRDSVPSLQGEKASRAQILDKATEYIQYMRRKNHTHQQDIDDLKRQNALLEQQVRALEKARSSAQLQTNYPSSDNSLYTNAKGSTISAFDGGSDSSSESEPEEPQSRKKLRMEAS
row,Sequence,binding signal [normalized occupancy]
1,GAGCATGC,0.113
2,AGCATAGG,0.0718
3,ATGTGTCA,0.101
4,CTAATGTA,0.078
5,CTCATGAC,0.0906
6,ACTGTTCA,0.073
7,ACCTTTAA,0.0744
8,ACTATTCG,0.0759
9,AGGCTTTA,0.0758
10,CAACCGTC,0.075
11,AGTGTCAT,0.0822
12,GTGCCTTA,0.0789
13,ACCGCATC,0.0749
14,CGTGTTAA,0.0819
15,AGCCATGA,0.0819
16,CGGCATGC,0.109
17,CCAATGCG,0.0793
18,CATGAGGG,0.109
19,CGTTATAA,0.079
20,CACGCTGG,0.113
21,ACAAAGGG,0.0742
22,ACATGTGG,0.209
23,CCCATACA,0.0836
24,ATGTGTTG,0.0905
25,CCTACAGC,0.0762

row,Sequence,binding signal [normalized occupancy]
1,CAACATGC,0.094
2,AAACGTAG,0.0771
3,AGGCGTGC,0.0963
4,ACGCCTGG,0.0735
5,AATCACGG,0.0727
6,GTAGTTGA,0.0738
7,CCACGAGA,0.1
8,CATGCGGC,0.121
9,ACATGGCT,0.0932
10,CGTACGGC,0.0778
11,ATGCCAAC,0.0785
12,CCGAGAGA,0.0728
13,CAAGTCGC,0.0719
14,CGCATGGC,0.127
15,AACGCTGC,0.0786
16,GACGTGGA,0.087
17,CCTTAACC,0.0754
18,ACGCCATC,0.0794
19,CCATGTAA,0.0855
20,AGTCATGA,0.0829
21,CACGAGGG,0.134
22,ACGTGGGA,0.0998
23,CCATGCGG,0.145
24,AACGTTCA,0.0836
25,CTGAAAAC,0.0806

row,Sequence,binding signal [normalized occupancy]
1,ACCCCGTA,0.0818
2,CATGACGG,0.0797
3,GCACGCTA,0.101
4,AGCCACGG,0.0742
5,ACCATGGC,0.0734
6,ATTGAACG,0.082
7,AGTCACGG,0.0774
8,CGGGGGCA,0.0747
9,GGTAACGA,0.0778
10,AGCGCATA,0.0757
11,GCGATTCC,0.0814
12,CACGTGAC,0.464
13,CCCCATGC,0.107
14,CCACACCA,0.0899
15,AAGCGCGG,0.0752
16,AACCATGT,0.0862
17,AATAGTGC,0.0733
18,ACATATGC,0.0976
19,GAGAACTA,0.0732
20,AGATTGGA,0.0757
21,CCTGTGCG,0.0733
22,GGCATGTA,0.0812
23,ACTAGTCA,0.0755
24,GGAATCCC,0.0772
25,ATGACTAC,0.0811

row,Sequence,binding signal [normalized occupancy]
1,ATAATGTG,0.095
2,ATACGTAT,0.0856
3,CCTCGTGA,0.125
4,CATGTACA,0.0958
5,AGCGTGGG,0.113
6,ACATGACA,0.089
7,AGATTATC,0.0807
8,CCTCGTTA,0.0752
9,AGCGTGAC,0.101
10,GAGAAGGA,0.0733
11,CAAGCTGG,0.0721
12,ACACCAAG,0.0798
13,CATGTTTA,0.0975
14,AGATGTGA,0.085
15,ACGTGCGC,0.113
16,AAGGTGGA,0.0747
17,ATCCACGG,0.0796
18,CAAATGCA,0.0784
19,CCGCACGC,0.0999
20,AGGTTCTA,0.0755
21,ATCATGAC,0.0868
22,GAGATGCC,0.0786
23,AGGTGGTA,0.0821
24,GAAGTGCA,0.0728
25,GGCATGAA,0.081

row,Sequence,binding signal [normalized occupancy]
1,AATTACGA,0.0775
2,GCGCGTTA,0.0795
3,GAGTCAGC,0.0763
4,CGAAGGTA,0.0721
5,GAGTGCAC,0.082
6,GTTCCCTA,0.0721
7,AATATGGG,0.0882
8,CGCTTATA,0.0805
9,ATCACGCG,0.132
10,GCCTGCCA,0.072
11,TACGCATA,0.0842
12,ACGACGTA,0.0786
13,GAATGCGC,0.075
14,CTATGGGC,0.0769
15,CACGTTTA,0.0986
16,CGCTAATC,0.0771
17,ACCATAAG,0.0853
18,AGTCACAA,0.0805
19,AGTGCACA,0.0838
20,AGGATGTA,0.0795
21,ACCGATAC,0.075
22,GACGTTAC,0.0746
23,CCCCCCCA,0.0901
24,AAACCACA,0.0814
25,ACTCATGA,0.0903

row,Sequence,binding signal [normalized occupancy]
1,AACATGTT,0.0895
2,ATCGCATC,0.0742
3,CTCATGTA,0.0936
4,GTTCTCCA,0.0767
5,CAAATGAC,0.0825
6,ATGTGGAA,0.0936
7,GGCATCAC,0.0813
8,ACATTTTC,0.0796
9,GAGCACAA,0.0775
10,CGACTAAA,0.0736
11,ACGGTTAA,0.0751
12,CATGGAGG,0.0891
13,ATATGCTG,0.0875
14,CACACACA,0.087
15,CACTTCGG,0.0755
16,AGTCACGA,0.0912
17,CAAAATGG,0.0769
18,CAACGTAG,0.0762
19,CTGTAATA,0.0777
20,CCGCGTAC,0.0726
21,AATTAAGC,0.0756
22,GAACTAAC,0.0734
23,CTGCAGCA,0.0755
24,CAGTGATG,0.0746
25,ATATGCAC,0.092

row,Sequence,binding signal [normalized occupancy]
1,AACAGCGA,0.0748
2,ATCACATC,0.0862
3,GAAAATCA,0.0778
4,AATGCTAC,0.0772
5,GCCTACAA,0.075
6,ATGATGGC,0.0855
7,CACGCGTG,0.17
8,GAGTGAGA,0.0795
9,ATAGCGCC,0.0747
10,ATCTTTAC,0.0755
11,TAACCACA,0.0809
12,TGACTCAA,0.0763
13,ATACTGGC,0.0812
14,AGGTAACC,0.0749
15,ATGGCTGC,0.0809
16,CCATGTTC,0.0828
17,CAACGTGA,0.118
18,ACCATGCA,0.0972
19,CGCTGACA,0.0773
20,AGGGAGCG,0.0763
21,ACATCGTC,0.0753
22,AGGCTCAT,0.0751
